According to PubChem BioAssay AID651605 (National Center for Advancing Translational Sciences (NCATS), 2012):
Several values for one entry are separate records, joined by “and”; a condition that tells them apart may be missing. Equal entries are not always repeated. Inconclusive results are not listed. Activity calls are given as the source filed them. Calls come from the whole dose curve; as a rule, active = well fitted inhibition curve with a large enough effect; inconclusive = small, poorly fitted or top-dose-only effect; inactive = flat fitted curve, though single readings scatter.

These compounds were tested against Ubiquitin carboxyl-terminal hydrolase 1 (Homo sapiens) (UniProt O94782) (assay: Inhibitors of USP1/UAF1: SAR in Primary Assay). Details: Recombinant USP1/UAF1, Ub-Rhodamine cleavage fluorescence; series mostly up to 57.1 µM.
Ubiquitin carboxyl-terminal hydrolase 1 (Homo sapiens), sequence (O94782 whole entry, looked up): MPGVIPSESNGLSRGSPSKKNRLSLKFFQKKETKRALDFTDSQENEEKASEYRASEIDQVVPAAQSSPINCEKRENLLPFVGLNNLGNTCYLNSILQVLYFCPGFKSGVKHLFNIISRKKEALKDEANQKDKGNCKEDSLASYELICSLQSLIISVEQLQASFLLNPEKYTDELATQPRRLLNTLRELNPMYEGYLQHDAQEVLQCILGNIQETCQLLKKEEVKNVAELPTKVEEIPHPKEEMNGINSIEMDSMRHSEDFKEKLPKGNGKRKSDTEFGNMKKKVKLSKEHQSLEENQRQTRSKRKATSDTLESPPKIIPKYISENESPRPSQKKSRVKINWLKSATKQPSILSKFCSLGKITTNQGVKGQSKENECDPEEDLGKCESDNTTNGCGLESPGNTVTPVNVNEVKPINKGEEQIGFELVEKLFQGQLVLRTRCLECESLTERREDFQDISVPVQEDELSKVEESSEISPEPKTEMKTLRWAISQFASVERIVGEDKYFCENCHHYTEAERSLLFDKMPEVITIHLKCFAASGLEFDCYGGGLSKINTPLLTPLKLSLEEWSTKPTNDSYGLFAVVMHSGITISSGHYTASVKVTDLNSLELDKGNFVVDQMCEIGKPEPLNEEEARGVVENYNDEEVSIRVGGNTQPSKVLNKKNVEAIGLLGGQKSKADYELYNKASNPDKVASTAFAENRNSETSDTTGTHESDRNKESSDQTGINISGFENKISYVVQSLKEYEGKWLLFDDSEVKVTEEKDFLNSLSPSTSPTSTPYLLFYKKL
Description: Deubiquitinating enzymes (DUBs) are a class of enzymes that can cleave isopeptide bond formed between the C-terminal carboxylate of ubiquitin and a lysine side-chain amino group on the target protein. Among them, ubiquitin specific proteases (USPs) constitute the largest DUB family. Human USPs are emerging as promising targets for pharmacological intervention because of their connection to a number of human diseases, including prostate, colon and breast cancer (1, 2), pediatric acute lymphoblastic leukemia (3), and familial cylindromatosis (4). The advantage of inhibiting USPs lies in the potential specificity of therapeutic intervention that can lead to better efficacy and reduce nonspecific side effects. In a collaboration between the University of Delaware and the NIH Chemical Genomics Center, a high-throughput screen assay was developed to screen for USP1/UAF1 inhibitors (5). This assay was used to test the analogs that were synthesized based on SAR around the original hit. NIH Chemical Genomics Center [NCGC] NIH Molecular Libraries Probe Centers Network [MLPCN] MLPCN Grant: DA030552-01 Assay Submitter (PI): Zhihao Zhuang, University of Delaware 1. Priolo, C., et al. (2006) The isopeptidase USP2a protects human prostate cancer from apoptosis. Cancer Res 66, 8625-8632 2. Popov, N., et al. (2007) The ubiquitin-specific protease USP28 is required for MYC stability. Nat Cell Biol 9, 765-774 3. De Pitta, C., et al. (2005) A leukemia-enriched cDNA microarray platform identifies new transcripts with relevance to the biology of pediatric acute lymphoblastic leukemia. Haematologica 90, 890-898 4. Kovalenko, A., et al. (2003) The tumour suppressor CYLD negatively regulates NF-kappaB signalling by deubiquitination. Nature 424, 801-805 5. Chen, J., et al. (2011) Selective and cell-active inhibitors of the USP1/ UAF1 deubiquitinase complex reverse cisplatin resistance in non-small cell lung cancer cells. Chem Bio 18(11):1390-400.
3 microliters of reagents (buffer in columns 3 and 4 as negative control and 1nM USP1/UAF1 complex in columns 1, 2, and 5-48) are dispensed into Greiner black solid bottom 1536-well assay plates. Compounds are then transferred via Kalypsys pin tool equipped with 1536-pin array (10nl slotted pins, V&P Scientific, San Diego, CA). Following an incubation step of 15 min at room temperature, 1ul of Ub-Rho substrate (150nM final concentration) is added to initiate the reaction. The plates are immediately centrifuged at 1000 rpm for 15 seconds, and subsequently transferred to a ViewLux high-throughput CCD imager (PerkinElmer) wherein kinetic measurements of fluorescence are acquired using 480 nm excitation/540 nm emission filter set (6 reads every 60 seconds, see Table 1). All reagents are diluted in an assay buffer consisting of 50mM HEPES (pH 7.8), 0.5mM EDTA, 0.1 mg/ml BSA, 1mM TCEP, and 0.01% Tween-20.
For `CC(C)c1ccccc1-c1ncc(N(C)C)c(NCc2ccc(-c3cccnc3)cc2)n1`, the Potency was 152 nM (active).
`FC(F)(F)c1ccccc1-c1nc2c(c(NCc3ccc(-c4cccnc4)cc3)n1)CCC2` was tested, and the Potency was 681 nM (active).
`Cc1cnc(-c2ccccc2C2COC2)nc1NCC1CCN(c2cccnc2)CC1` was tested, and the Potency was “inactive”.
For `Cc1nc(-c2ccccc2C(C)C)nc(NCc2ccc(-c3cccnc3)cc2)c1C`, the Potency was 136 nM (active).
`CC(C)c1ccccc1-c1ncc(F)c(NCc2ccc(-c3ccn[nH]3)cc2)n1` was tested, and the Potency was 152 nM (active).
In the case of `FC(F)(F)c1ccc(-c2ccc(CNc3nc(-c4ccccc4C(F)(F)F)nc4ccccc34)cc2)cn1`, the Potency is reported as 4290 nM (active).
`Cc1ccc(-c2ccc(CN(C)c3nc(-c4ccccc4C(C)C)ncc3C)cc2)cn1` was tested, and the Potency was 541 nM (active).
With `Cc1cnc(-c2ccccc2C(C)C)nc1NCc1ccc(-c2cccc(S(N)(=O)=O)c2)cc1` the Potency was 215 nM (active).
With `Cc1cnc(-c2ccccc2C(C)C)nc1N(C)Cc1ccc(-c2cccnc2)cc1` the Potency was 681 nM (active).
`CC(C)c1ccccc1-c1ncc(F)c(NCC2CCN(c3cccnc3)CC2)n1` was tested, and the Potency was 96.1 nM (active).
With `Fc1cnc(-c2ccccc2C(F)F)nc1NCc1ccc(-c2ccn[nH]2)cc1` the Potency was 1520 nM (active).
`Fc1cnc(-c2ccccc2C(F)F)nc1NCc1ccc(-c2cccnc2)cc1` was tested, and the Potency was 1210 nM (active).
`FC(F)(F)c1ccccc1-c1nc(NCc2ccc(-c3cccnc3)cc2)c2[nH]cnc2n1` was tested, and the Potency was 607 nM (active).
For `FC(F)(F)c1ccccc1-c1nc(NCC2CCN(c3cccnc3)CC2)c2ccccc2n1`, the Potency was 607 nM (active).
`Cc1cnc(-c2ccccc2C2CC2)nc1NCc1ccc(-c2cccnc2)cc1` was tested, and the Potency was 341 nM (active).
For `FC(F)(F)c1ccccc1-c1nc(NCc2ccc(-c3cncnc3)cc2)c2ccccc2n1`, the Potency was 1920 nM (active).
In the case of `Cc1cnc(-c2ccccc2C(C)C)nc1NCc1cccs1`, the Potency is reported as 215 nM (active).
For `Cc1ccc(-c2ccc(CNc3nc(-c4ccccc4C(C)C)nc4ccsc34)cc2)cn1`, the Potency was 96.1 nM (active).
`FC(F)(F)c1ccccc1-c1nc(NCc2ccc(-c3cccnc3)cc2)c2ccccc2n1` was tested, and the Potency was 607 nM (active).
`Cc1ccc(-c2ccc(CNc3nc(-c4ccccc4C(C)C)ncc3F)cc2)cn1` was tested, and the Potency was 76.4 nM (active).
In the case of `Cc1cnc(-c2ccccc2C(F)F)nc1NCc1ccc(-n2ccnn2)cc1`, the Potency is reported as 482 nM (active).
`CC(=O)c1ccccc1-c1ncc(C)c(NCc2ccc(-c3cccnc3)cc2)n1` was tested, and the Potency was 7640 nM (active).
For `FC(F)(F)c1cccc(-c2nc(NCc3ccc(-c4ccnc(C(F)(F)F)c4)cc3)c3ccccc3n2)c1`, the Potency was “inactive”.
In the case of `Cc1cnc(-c2ccccc2C(C)C)nc1NCc1ccc(-c2cccnc2)cc1`, the Potency is reported as 68.1 nM (active).
For `Cc1cnc(-c2ccccc2C(C)O)nc1NCc1ccc(-c2cccnc2)cc1` (stereo unspecified), the Potency was 1360 nM (active).
In the case of `CC(C)c1ccccc1-c1nccc(NCc2ccc(-c3cccnc3)cc2)n1`, the Potency is reported as 121 nM (active).
In the case of `CC(C)c1ccccc1-c1ncc(N)c(NCc2ccc(-c3cccnc3)cc2)n1`, the Potency is reported as 271 nM (active).
For `CC(C)c1ccccc1-c1ncc(F)c(NC2(c3ccc(-c4cccnc4)cc3)CC2)n1`, the Potency was 38.3 nM (active) and 34.1 nM (active).
`Fc1cnc(-c2ccccc2C(F)F)nc1NCc1ccc(-n2ccnn2)cc1` was tested, and the Potency was 1210 nM (active).
In the case of `Cc1ccc(-c2ccc(CNc3nc(-c4ccccc4C(C)C)nc4ccccc34)cc2)cn1`, the Potency is reported as 136 nM (active).
With `c1ccc(-c2nc(NCc3ccc(-c4cccnc4)cc3)c3ccccc3n2)cc1` the Potency was 13600 nM (active).
